The text below walks through data of PubChem BioAssay (NCATS).

Inconclusive results are not listed. Calls of active or inactive are those of the source. Unless noted, calls come from the whole dose curve; as a rule, active = well fitted curve in the direction sought with a large enough effect; inconclusive = small, poorly fitted or top-dose-only effect, or another doubt; inactive = no such curve, though single readings can be large; an effect the other way counts as inactive or inconclusive.

Assay [1] can be described thus: NS1 protein of Zika virus - qHTS assay to identify small molecule inhibitors in human HEK 293 cells (AID 1347053). Note: nearly all actives have a fitted effect of over 55% in size. Note: potency is the fitted concentration of half-maximal effect. Summed up: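 Inhibition of NS1 expression was scored in HEK 293 cells given compound 1 h ahead of MR766 virus (MOI = 0.5). Following 24 h at 37 C, two anti-NS1 antibodies generated a TR-FRET signal, scaled between uninfected and infected controls.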
A general note: Quantitative high-throughput screening tests each substance at several concentrations.

Assay [2] is described as follows: qHTS of pediatric cancer cell lines to identify multiple opportunities for drug repurposing: Primary screen for TC32 cells (AID 1347089). Note: nearly all actives have a fitted effect of over 60% in size. Note: potency is the fitted concentration of half-maximal effect. In short, it runs like this:
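Measured quantity: luminescence from CellTiter-Glo, reflecting metabolically active TC32 cells following 48 h of compound. Curves came straight from multi-point titrations, with 8 or 11 points in primary and 11 in confirmatory screening.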

The nature of assay [3]: qHTS of pediatric cancer cell lines to identify multiple opportunities for drug repurposing: Primary screen for DAOY cells (AID 1347090). Note: nearly all actives have a fitted effect of over 55% in size. Note: potency is the fitted concentration of half-maximal effect. Summed up:
(§1)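 Cell viability, CellTiter-Glo luminescence; 500-1,000 cells/well, 8- or 11-point titration, 48 h compound exposure at 37 degrees C, 5% CO2. Controls: DMSO neutral, bortezomib 2.3 µM final as positive.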

Assay [4] is described as follows: qHTS of pediatric cancer cell lines to identify multiple opportunities for drug repurposing: Primary screen for SJ-GBM2 cells (AID 1347091). In short, it runs like this: as §1
Assay [5] is described as follows: qHTS of pediatric cancer cell lines to identify multiple opportunities for drug repurposing: Primary screen for A673 cells (AID 1347092). Note: nearly all actives have a fitted effect of over 45% in size. Note: potency is the fitted concentration of half-maximal effect. Summed up: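 Cells are plated, rested 5 h, dosed by pintool, incubated 48 h, then lysed with CellTiter-Glo and read by luminescence. DMSO is the neutral control; bortezomib at 2.3 uM final is the positive control.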
Assay [6] in a line: qHTS of pediatric cancer cell lines to identify multiple opportunities for drug repurposing: Primary screen for SK-N-MC cells (AID 1347093). Note: potency is the fitted concentration of half-maximal effect. Summed up: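 Metabolically active cells were quantified by ATP-dependent luminescence (CellTiter-Glo, 15 min at room temperature) following 48 h treatment. Cells had been plated at 500-1,000 per well and settled for 5 h beforehand.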
The nature of assay [7]: qHTS of pediatric cancer cell lines to identify multiple opportunities for drug repurposing: Primary screen for BT-37 cells (AID 1347094). Note: series mostly up to about 57 µM. In short, it runs like this: (§2)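 500-1,000 cells/well; 5 h pre-incubation 37 °C/5% CO2; compound pinned; 48 h; CellTiter-Glo, 15 min RT; luminescence. MIPE 11-pt from 0.78 nM, NPC 8-pt from 0.59 nM final. Bortezomib 2.3 µM final as positive control.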

Assay [8] can be described thus: qHTS of pediatric cancer cell lines to identify multiple opportunities for drug repurposing: Primary screen for NB-EBc1 cells (AID 1347095). In short, it runs like this: as §2
A short description of assay [9]: qHTS of pediatric cancer cell lines to identify multiple opportunities for drug repurposing: Primary screen for U-2 OS cells (AID 1347096). Note: nearly all actives have a fitted effect of over 50% in size. Summed up: (§3)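 Cells (500-1,000/well) rested 5 h, then received compounds for 48 h; metabolically active cells were measured by CellTiter-Glo luminescence. Final concentrations spanned up to 46 µM (MIPE, 11-point) or 0.59 nM-46 µM (NPC, 8-point) in primary screens, 11-point in follow-ups.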

The nature of assay [10]: qHTS of pediatric cancer cell lines to identify multiple opportunities for drug repurposing: Primary screen for Saos-2 cells (AID 1347097). Note: nearly all actives have a fitted effect of over 40% in size. Note: potency is the fitted concentration of half-maximal effect. Summed up: as §2
A short description of assay [11]: qHTS of pediatric cancer cell lines to identify multiple opportunities for drug repurposing: Primary screen for SK-N-SH cells (AID 1347098). Note: nearly all actives have a fitted effect of over 65% in size. Note: potency is the fitted concentration of half-maximal effect. Summed up:
as §3

Assay [12] is described as follows: qHTS of pediatric cancer cell lines to identify multiple opportunities for drug repurposing: Primary screen for NB1643 cells (AID 1347099). Note: nearly all actives have a fitted effect of over 50% in size. Summed up: as §2
Assay [13] is described as follows: qHTS of pediatric cancer cell lines to identify multiple opportunities for drug repurposing: Primary screen for LAN-5 cells (AID 1347100). Summed up: as §3
The nature of assay [14]: qHTS of pediatric cancer cell lines to identify multiple opportunities for drug repurposing: Primary screen for BT-12 cells (AID 1347101). Note: nearly all actives have a fitted effect of over 25% in size. In short, it runs like this:
as §3

Assay [15] is described as follows: qHTS of pediatric cancer cell lines to identify multiple opportunities for drug repurposing: Primary screen for Rh18 cells (AID 1347102). Note: nearly all actives have a fitted effect of over 65% in size. Summed up:
as §3

Assay [16] concerns the target T1, Tyrosine-protein phosphatase non-receptor type substrate 1 (Homo sapiens) + Leukocyte surface antigen CD47 (Homo sapiens) (UniProt P78324+Q08722). As to the kind of experiment: CD47-SIRPalpha protein protein interaction - LANCE assay qHTS validation (AID 1347057; active = well fitted curve in the direction sought with a large enough effect in the signal ratio, with a control signal flat, not every such curve was filed as active; the % refers to the signal ratio; note: series mostly up to about 38 µM). Summed up:
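First, His-tagged CD47 and Eu-labelled anti-His antibody met the compound for 30 min; next, site-specifically biotinylated SIRPalpha was added for 30 min; finally streptavidin-APC was added before reading the TR-FRET ratio.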
Background: In TR-FRET formats the signal depends on donor and acceptor labels being close together.

The target of assay [17] is T1, Tyrosine-protein phosphatase non-receptor type substrate 1 (Homo sapiens) + Leukocyte surface antigen CD47 (Homo sapiens). As to the kind of experiment: CD47-SIRPalpha protein protein interaction - Alpha assay qHTS validation (AID 1347059).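 Note: bead proximity luminescence from CD47 binding SIRPalpha after compound preincubation with SIRPalpha.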 Note: potency is the fitted concentration of half-maximal effect. In short, it runs like this:
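Binding is measured by AlphaScreen proximity: Ni-NTA acceptor beads capture His-CD47, streptavidin donor beads capture biotin-SIRPalpha. Each of three additions (SIRPalpha with compound, CD47, beads) incubates 30 min at room temperature protected from light.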

Assay [18] concerns the target Parathyroid hormone/parathyroid hormone-related peptide receptor (Homo sapiens) (UniProt Q03431). Nature of the assay: qHTS for PTHR1 Agonists: Optimization Screen against the NCGC LOPAC library (AID 1347079).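 Note: GloSensor cAMP luminescence in HEK-293 GP2 cells expressing human PTHR1 with IBMX.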 In short, it runs like this:
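Agonist readout: GloSensor cAMP luminescence, read after 15 min at room temperature. HEK-293-derived GP2 line carries PTHR1; compounds tested as a titration for 1 hr at 37C in presence of IBMX. M-PTH (1-15) served as control.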

Assay [19] concerns the target T1, Tyrosine-protein phosphatase non-receptor type substrate 1 (Homo sapiens) + Leukocyte surface antigen CD47 (Homo sapiens). Nature of the assay: CD47-SIRPalpha protein protein interaction - HTRF assay qHTS validation (AID 1347058; active = well fitted curve in the direction sought with a large enough effect in the signal ratio, not every such curve was filed as active; the % refers to the signal ratio;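 note: recombinant soluble extracellular CD47 with His tag and biotinylated SIRPalpha domains; series mostly up to about 38 µM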). Summed up: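 TR-FRET read (Ch1/Ch2 ratio) of soluble extracellular CD47 and Avi-biotinylated SIRPalpha domains in PBS pH 7.4 with 0.05% IGEPAL; 7-point compound titration. Sequential 30 min room-temperature steps; non-biotinylated SIRPalpha as control inhibitor.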

Sequence of Parathyroid hormone/parathyroid hormone-related peptide receptor (Homo sapiens) (Q03431 whole entry, looked up): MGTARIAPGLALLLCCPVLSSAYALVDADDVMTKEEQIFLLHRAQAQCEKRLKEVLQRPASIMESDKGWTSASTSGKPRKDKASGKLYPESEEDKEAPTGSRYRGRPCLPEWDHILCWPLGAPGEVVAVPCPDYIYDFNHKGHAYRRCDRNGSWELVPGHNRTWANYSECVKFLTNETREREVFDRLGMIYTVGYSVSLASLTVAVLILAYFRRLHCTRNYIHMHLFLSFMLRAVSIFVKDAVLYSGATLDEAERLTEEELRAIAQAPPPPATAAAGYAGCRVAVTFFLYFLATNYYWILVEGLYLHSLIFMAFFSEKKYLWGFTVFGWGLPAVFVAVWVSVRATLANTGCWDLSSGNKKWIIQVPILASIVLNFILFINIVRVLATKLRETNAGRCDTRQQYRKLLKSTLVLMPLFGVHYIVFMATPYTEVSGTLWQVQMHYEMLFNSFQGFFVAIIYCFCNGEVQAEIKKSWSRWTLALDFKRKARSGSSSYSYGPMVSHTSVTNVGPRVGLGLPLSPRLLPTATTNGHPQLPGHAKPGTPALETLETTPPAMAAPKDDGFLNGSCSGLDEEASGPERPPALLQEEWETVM
T1 sequence (P78324 whole entry, looked up): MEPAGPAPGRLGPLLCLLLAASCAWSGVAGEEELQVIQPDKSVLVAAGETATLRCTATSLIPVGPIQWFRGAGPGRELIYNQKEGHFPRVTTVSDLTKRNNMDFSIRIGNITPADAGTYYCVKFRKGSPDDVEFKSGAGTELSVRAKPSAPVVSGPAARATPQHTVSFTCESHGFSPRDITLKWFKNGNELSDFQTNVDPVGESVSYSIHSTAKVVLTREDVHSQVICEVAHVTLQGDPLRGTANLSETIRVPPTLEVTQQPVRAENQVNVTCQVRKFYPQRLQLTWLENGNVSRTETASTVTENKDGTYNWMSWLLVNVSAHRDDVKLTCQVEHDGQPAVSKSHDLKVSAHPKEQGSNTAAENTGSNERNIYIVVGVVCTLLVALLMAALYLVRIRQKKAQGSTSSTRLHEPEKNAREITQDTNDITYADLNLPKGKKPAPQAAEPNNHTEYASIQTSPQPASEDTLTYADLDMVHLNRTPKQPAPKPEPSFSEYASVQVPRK
T1 sequence (Q08722 whole entry, looked up): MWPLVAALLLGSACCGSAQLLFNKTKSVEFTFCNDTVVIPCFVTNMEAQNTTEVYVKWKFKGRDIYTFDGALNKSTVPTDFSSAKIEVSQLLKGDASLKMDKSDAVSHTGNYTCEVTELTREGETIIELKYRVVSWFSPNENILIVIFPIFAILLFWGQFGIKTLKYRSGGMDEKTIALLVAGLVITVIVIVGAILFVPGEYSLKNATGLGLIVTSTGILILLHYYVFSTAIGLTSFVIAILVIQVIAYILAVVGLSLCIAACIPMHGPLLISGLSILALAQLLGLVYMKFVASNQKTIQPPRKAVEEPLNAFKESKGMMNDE

As to `C/C(=N\O)c1ccc(OCC(=O)N2CCCCC2)cc1`, the Potency entry in assay [1], in assay [2], in assay [3], in [4], in assay [5] and in assay [6] was “inactive” throughout. Moreover, the Potency result in [7], in [8], in assay [9], in assay [10], in [11] and in assay [12] was “inactive” each time. Moreover, the Potency entry in assay [13], in [14] and in assay [15] was “inactive” in each case.

As to `Cn1ncc(S(=O)(=O)Cc2ccccc2)c(Br)c1=O`, the Potency result in assay [1], in assay [16], in assay [17] and in [18] was “inactive” each time.

In the case of `c1cnc2c(c1)ccc1cccnc12`, the Potency is 7.08 µM (active) in assay [1] and 0.185 µM (active) in assay [17]. The Potency result in assay [16] and in assay [18] was “inactive” each time. Also, the outcome in assay [19] was inactive.

`CCOC(=O)N1CCN(/[N+]([O-])=N/Oc2ccc([N+](=O)[O-])cc2[N+](=O)[O-])CC1`: the Potency result in assay [1], in assay [16], in assay [17] and in assay [18] was “inactive” each time.

Turning to `COc1ccc(-c2cc(=O)c3c(O)c(OC)c(OC)cc3o2)cc1O`, the Potency result in assay [1], in assay [16] and in [17] was “inactive” throughout.

On to `O=[N+]([O-])c1ccc(CSc2ncnc3c2ncn3[C@@H]2O[C@H](CO)[C@@H](O)[C@H]2O)cc1`, for which the Potency result in [1], in assay [16], in assay [17] and in [18] was “inactive” each time.

In the case of `O=C1/C(=C/c2ccsc2)CC/C1=C\c1cccs1`, the Potency result in assay [1], in assay [16], in assay [17] and in assay [18] was “inactive” each time.

Consider `CS(=O)(=O)c1ccc(-n2nc(C(F)(F)F)cc2-c2ccc(F)cc2)cc1`, for which the Potency entry in assay [16] and in [17] was “inactive” each time. Further, in assay [19], the result was inactive.

For `COC(=O)C1=C(C)NC(C)=C(C(=O)OCC(C)=O)C1c1ccccc1[N+](=O)[O-]` (centres undefined), the Potency entry in [1], in assay [2], in assay [9], in [13] and in assay [15] was “inactive” in each case. The Potency in [6] was 13.3 µM (active).

For the compound `O=C(CCSCc1ccco1)NNC(=O)N1Cc2ccccc2Oc2ccc(Cl)cc21`, the Potency result in assay [16] and in assay [17] was “inactive” throughout. Also, the result in assay [19] was inactive.

Turning to `C#C[C@]1(O)CC[C@H]2[C@@H]3CCc4cc(O)ccc4[C@H]3CC[C@@]21C`, the Potency entry in assay [1] and in [9] was “inactive” each time. Besides, the Potency was 13.3 µM (active) in assay [3], 26.6 µM (active) in assay [5], 4.73 µM (active) in assay [6] and 8.41 µM (active) in [10].

On to `O=C1CN(/N=C/c2ccc([N+](=O)[O-])o2)C(=O)N1`, for which the Potency entry in assay [1], in assay [3], in assay [4], in [6], in [7] and in [8] was “inactive” in each case. In addition, the Potency result in assay [9], in assay [10], in assay [11], in assay [12], in [13] and in assay [15] was “inactive” throughout.

`NS(=O)(=O)C#Cc1ccccc1`: the Potency result in [16], in assay [17] and in [18] was “inactive” in each case. The result in assay [19] was inactive.

For the compound `O=c1cc(-c2ccccc2)oc2ccccc12`, the Potency entry in assay [1], in assay [3], in assay [4], in [6], in assay [8] and in [13] was “inactive” in each case. The Potency result in [15] was “inactive”.

Turning to `O=P(O)(O)C(Cl)(Cl)P(=O)(O)O`, the Potency result in assay [16], in assay [17] and in [18] was “inactive” in each case. Further, the result in assay [19] was inactive.

In the case of `O=S(=O)(c1cccc2c(I)cccc12)N1CCCNCC1`, the Potency entry in [16] and in assay [17] was “inactive” in each case.

As for `S=c1[nH]c2ccccc2s1`, the Potency result in [1], in assay [3], in [4], in assay [7], in [8] and in assay [9] was “inactive” in each case. In addition, the Potency result in assay [10], in assay [11], in [13], in assay [14] and in [15] was “inactive” each time. For the same compound, in [5], the Potency was 19.3 µM (active).

Regarding `NC(=O)C(c1ccccc1)(c1ccccc1)[C@@H]1CCN(CCc2ccc3c(c2)CCO3)C1`, the Potency entry in assay [1], in [2], in assay [4], in assay [5], in [6] and in assay [7] was “inactive” each time. Moreover, the Potency result in [9], in [11], in assay [12], in assay [13] and in assay [14] was “inactive” throughout.

`NS(=O)(=O)c1ccc(-n2nc(C(F)(F)F)cc2-c2ccc(Cl)cc2)cc1`: the Potency result in [16] and in assay [17] was “inactive” in each case.

As for `Cc1cn([C@H]2CC(N=[N+]=[N-])[C@@H](CO)O2)c(=O)[nH]c1=O` (some centres undefined), the Potency result in assay [16] and in assay [17] was “inactive” each time.

For `N#C/C(=C\c1ccc(-c2cc(Cl)ccc2Cl)o1)C(=O)Nc1cccc2ncccc12`, the Potency result in assay [16] and in [17] was “inactive” each time.

With `COc1cc(NC(C)CCCN)c2ncccc2c1` (centres undefined), the Potency result in [1], in [3], in assay [4] and in assay [13] was “inactive” each time. Further, the Potency in assay [2] was 16.7 µM (active); in assay [10] it was 23.7 µM (active); in [11], 17.2 µM (active).

On to `C#CC1(O)CC[C@H]2[C@@H]3CCC4=CCCC[C@@H]4[C@H]3CC[C@@]21C` (some centres undefined), for which the Potency result in assay [1], in [2], in assay [4], in assay [7], in assay [8] and in assay [13] was “inactive” in each case. Besides, the Potency entry in assay [15] is “inactive”. The Potency in assay [11] is 24.4 µM (active).

Regarding `CCN(CC)CCCCNc1ncc2cc(-c3c(Cl)cccc3Cl)c(NC(=O)NC(C)(C)C)nc2n1`, the Potency entry in assay [16] and in assay [17] was “inactive” each time.

In the case of `CN(C)c1ccc(N=NS(=O)(=O)O)cc1`, the Potency result in assay [1], in assay [2], in assay [4], in assay [7], in assay [8] and in assay [9] was “inactive” throughout. Further, the Potency result in assay [11] and in [15] was “inactive” in each case.

As to `COc1ccccc1CNCCCCCCNCCCCCCCCNCCCCCCNCc1ccccc1OC`, the Potency result in assay [16], in [17] and in [18] was “inactive” in each case. The result in assay [19] was inactive.

On to `Cn1c(=O)c(-c2c(Cl)cccc2Cl)cc2cnc(Nc3ccc(N4CCOCC4)cc3)nc21`, for which the Potency result in [16] was “inactive”. Also, the outcome in assay [19] was inactive.

As to `Nc1ccc(O)c([N+](=O)[O-])c1`, the Potency result in [1], in assay [3], in assay [4], in assay [5], in [7] and in [8] was “inactive” in each case. The Potency entry in [9] and in assay [15] was “inactive” throughout.

For `COC(=O)C1=C(C)NC(C)=C(C(=O)OC)C1c1cccc(NC(=O)NCCCN2CCC(c3cccc(OC)c3)CC2)c1`, the Potency result in assay [16] and in assay [17] was “inactive” each time. Also, the outcome in assay [19] was inactive.

`O=C(CS)Nc1ccccc1`: the Potency result in assay [1], in assay [2], in assay [7], in [9], in [11] and in assay [14] was “inactive” throughout. Besides, the Potency result in assay [15] is “inactive”.
